Source: PubChem BioAssay (EPA / NIEHS)
The source made the active and inactive calls. How the source made its calls: active means hit-call score of the fitted dose curve at least 0.9, where 1 is the maximum; inactive means score below 0.9.

experiment: BSK_4H_Eotaxin3: BioMAP Diversity Plus: 4H Assay for Eotaxin 3 Biomarker Activity (AID 2283000); conditions: primary human endothelial cells (HUVEC); actives raise or lower the signal
Protocol: BSK_4H is a cell-based, multiplexed-readout assay that uses umbilical vein endothelium, a human vascular primary cell, with measurements taken at 24 hours after chemical dosing in a 96-well plate.BSK_4H_Eotaxin3 is an assay component measured in the BSK_4H assay. It measures Eotaxin-3 antibody related to regulation of gene expression using ELISA technology.Data from the assay component BSK_4H_Eotaxin3 was analyzed into 1 assay endpoint. This assay endpoint, BSK_4H_Eotaxin3, was analyzed with bidirectional fitting relative to DMSO as the negative control and baseline of activity. Using a type of binding reporter, gain or loss-of-signal activity can be used to understand changes in the signaling as they relate to the gene CCL26. Furthermore, this assay endpoint can be referred to as a primary readout, because this assay has produced multiple assay endpoints where this one serves a signaling function. To generalize the intended target to other relatable targets, this assay endpoint is annotated to the cytokine intended target family, where the subfamily is chemotactic factor.
The levels of cell surface (or secreted, indicated by the prefix "s") biomarker endpoints were measured by ELISA. Overt cytotoxicity to cells in confluent adherent cultures (all systems other than the BT system) was assessed by measuring total protein levels using sulforhodamine B (SRB) staining in parallel cultures at the time of biomarker measurements, indicated as SRB endpoints. For proliferation assays for adherent cell types, individual cell types are cultured at sub-confluence and relative cell numbers quantified by SRB staining at time points optimized for each system (48 h: 3C and CASM3C systems; 72 h: BT and HDF3CGF systems; 96 h: SAg system). SRB was performed by staining cells with 0.1% SRB after fixation with 10% TCA and reading wells at 560 nm.Viability and proliferation of PBMC (T cells) was quantified by Alamar Blue reduction for the SAg and BT systems. For PBMC viability (referred to as PBMC Cytotoxicity within the assay endpoint names), cells were plated (75,000/well in a 96-well plate) and then chemical samples added for 1 h before addition of activators, SEB and TSST-1 (20 ng/mL final concentration each). Cells were incubated for 90 h. Then, Alamar Blue (20 uL/well) (Invitrogen, Cat DAL1100) was added for 6 h, and the plates were read with a fluorescence microplate reader at 546/580 nm (excitation/emission). For PBMC proliferation, cells were plated and activated as above but incubated for only 16 h prior to addition of Alamar Blue. Plates were read after 6 h.

SMILES	outcome	AC50
O=S(=O)(F)C(F)(F)C(F)(F)C(F)(F)C(F)(F)C(F)(F)C(F)(F)C(F)(F)C(F)(F)F	inactive	–
O=P1(N(CCCl)CCCl)NCCCO1 (stereo not given)	inactive	–
ClC(Cl)(Cl)c1ccccc1	inactive	–
CCOP(=S)(OCC)SCSc1ccc(Cl)cc1	–	7.22 µM (active)
N#Cc1c(-c2ccc(Cl)cc2)[nH]c(C(F)(F)F)c1Br	–	0.796 µM (active)
CCCN(CCC)c1c([N+](=O)[O-])cc(C(C)C)cc1[N+](=O)[O-]	–	32.1 µM (active)
OCC(F)(F)OC(F)(F)C(F)(F)OC(F)(F)C(F)(F)OC(F)(F)CO	inactive	–
OCC(F)(F)OC(F)(F)C(F)(F)OC(F)(F)CO	inactive	–
CCOP(=S)(OCC)SCSCC	inactive	–
N#Cc1cc([N+](=O)[O-])ccc1N	–	4.4 µM (active)
CC(C)(C)c1ccccc1OP(=O)(Oc1ccccc1)Oc1ccccc1	–	26.2 µM (active)
ClC(Cl)=C(c1ccc(Cl)cc1)c1ccccc1Cl	–	6 µM (active)
CCCCCCCc1ccc(O)cc1	–	31.5 µM (active)
CCOc1ccc(C(C)(C)COCc2cccc(Oc3ccccc3)c2)cc1	inactive	–
O=C(O)C(F)(F)OC(F)(F)C(F)(F)OC(F)(F)F	inactive	–
COCCOCCO	inactive	–
c1cc2c3c(cccc3c1)CC2	inactive	–
ClC1=C(Cl)C2(Cl)C3C(Cl)C(Cl)CC3C1(Cl)C2(Cl)Cl (stereo not given)	–	31 µM (active)
Nc1ccc(Cl)cc1	inactive	–
c1nc[nH]n1	inactive	–

SMILES	outcome	AC50
Cc1ccc2c(c1N)C(=O)c1ccccc1C2=O	–	9.4 µM (active)
CC(O)C(F)(F)C(F)(F)F (stereo not given)	inactive	–
CCC1(c2ccccc2)C(=O)N=C(O)NC1=O (stereo not given)	inactive	–
Cc1ccc(N)cc1N	inactive	–
O=C(O)C(Cl)Cl	inactive	–
O=C(O)C1C(C(=O)O)C2(Cl)C(Cl)=C(Cl)C1(Cl)C2(Cl)Cl (stereo not given)	inactive	–
CCCCC(CC)COP(=O)(Oc1ccccc1)Oc1ccccc1 (stereo not given)	–	20 µM (active)
O=[N+]([O-])c1ccccc1	inactive	–
FC(F)(F)C(F)(C(F)(F)F)C(F)(F)C(F)(F)CC1CO1 (stereo not given)	inactive	–
ClC(Cl)c1ccccc1	inactive	–
O=C(O)C=CC(F)(C(F)(F)F)C(F)(F)F	inactive	–
CCCCC(CC)COC(=O)c1c(Br)c(Br)c(Br)c(Br)c1C(=O)OCC(CC)CCCC (stereo not given)	inactive	–
CCOP(=S)(S)OCC	inactive	–
Cc1ccc([N+](=O)[O-])cc1C	inactive	–
CCC(C)(C)c1ccc(O)cc1	inactive	–
NC(=O)C(F)(F)C(F)(F)F	inactive	–
COP(N)(=S)OC	inactive	–
CCOP(=S)(OCC)SCS(=O)(=O)CC	inactive	–
O=P(Oc1ccccc1)(Oc1ccccc1)Oc1ccccc1	–	33.8 µM (active)
Nc1cc2c3c(c1)C(c1ccccc1)=N[C@@H](NC(=O)c1cccnc1)C(=O)N3CC2	inactive	–
